Results on 14 compounds are retold here after PubChem BioAssay AID602256 (National Center for Advancing Translational Sciences (NCATS), 2012).

Each structure is given as a SMILES string. Records with an inconclusive call do not appear. Calls of active or inactive are those of the source. Calls follow the shape of the dose curve; as a rule, active = well fitted curve in the direction sought with a large enough effect; inconclusive = small, poorly fitted or top-dose-only effect, or another doubt; inactive = no such curve, though single readings can be large or run the other way.

Chain of Relaxin receptor 1 (Homo sapiens) (Q9HBX9 whole entry, looked up): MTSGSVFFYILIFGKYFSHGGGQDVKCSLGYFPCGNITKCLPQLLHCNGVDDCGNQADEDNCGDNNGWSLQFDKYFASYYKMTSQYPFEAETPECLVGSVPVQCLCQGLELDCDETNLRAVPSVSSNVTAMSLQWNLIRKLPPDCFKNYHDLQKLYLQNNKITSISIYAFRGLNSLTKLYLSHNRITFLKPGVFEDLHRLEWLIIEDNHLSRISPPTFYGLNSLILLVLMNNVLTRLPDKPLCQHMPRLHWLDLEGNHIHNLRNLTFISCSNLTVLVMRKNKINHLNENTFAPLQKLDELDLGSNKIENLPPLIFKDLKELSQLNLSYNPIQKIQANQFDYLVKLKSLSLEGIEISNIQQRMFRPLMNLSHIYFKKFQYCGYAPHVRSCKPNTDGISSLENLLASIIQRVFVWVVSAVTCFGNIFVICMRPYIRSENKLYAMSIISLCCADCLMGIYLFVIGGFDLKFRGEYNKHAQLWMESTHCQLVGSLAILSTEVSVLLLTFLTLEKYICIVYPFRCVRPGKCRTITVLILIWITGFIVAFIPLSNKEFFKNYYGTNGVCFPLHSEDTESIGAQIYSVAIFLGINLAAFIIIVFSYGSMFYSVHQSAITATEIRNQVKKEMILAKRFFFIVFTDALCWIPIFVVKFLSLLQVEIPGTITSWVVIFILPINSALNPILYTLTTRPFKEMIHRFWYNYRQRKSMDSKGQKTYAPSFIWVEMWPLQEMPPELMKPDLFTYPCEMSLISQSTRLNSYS

The test concerns the target Relaxin receptor 1 (Homo sapiens) (UniProt Q9HBX9). The test can be described thus: qHTS Assay for Agonists of the Relaxin Receptor RXFP1: RXFP1 SAR. The following applies: HEK293T-RXFP1 cAMP TR-FRET, 30 min; efficacy: active compounds read high. From the text: The relaxin hormone is involved in the variety of biological functions in normal tissues and diseases. The role of relaxin is well-established in female reproduction and parturition, mammary gland and endometrial development, maintenance of myometrial quiescence during pregnancy. Relaxin signaling through its G protein-coupled receptor (GPCR) RXFP1 results in ECM remodeling through regulation of collagen deposition, cell invasiveness, proliferation and overall tissue homeostasis. […] Recombinant human relaxin (rhRlx) is currently being tested in clinical trials as a protective agent in congestive heart failure, in treating severe preeclampsia, and as an anti-fibrotic agent in systemic sclerosis. Upon relaxin binding RXFP1 activation leads to the activation of adenylate cyclase (AC) via Gs. cAMP will activate PKA, which phosphorylates many signaling proteins. Thus, detection of cAMP increase is an easy and reliable indication of relaxin receptor activation. To screen for agonists of the relaxin receptor, a HEK293T cell line stably transfected with RXFP1 was used. RXFP1 activation was assayed by changes in cAMP levels as detected with a time-resolved fluorescence energy transfer (TR-FRET) cAMP detection kit. NIH Chemical Genomics Center [NCGC] NIH Molecular Libraries Probe Production Centers Network [MLPCN] MLPCN Grant: R03 MH085705-01A1 Assay Submitter (PI): Alexander Agoulnik
This is a cell-based assay for cAMP second messenger response to screen for agonists of the RXFP1 receptor. The assay was conducted in the presence of a PDE4 inhibitor (Ro 20174). The cells were lysed and the cAMP levels were measured with a TR-FRET cAMP kit. Presence of cAMP in the cell lysate disrupts binding between the cryptate-labeled anti-cAMP and d2-labeled cAMP pair, leading to a decrease in the TR-FRET signal. Data were normalized to the controls for basal activity (buffer only) and 100% activity (29 nM porcine relaxin). The EC50 values were determined from concentration-response data modeled with the standard Hill equation 1536-well assay protocol for the HEK293 RXFP1 cAMP assay: (1) Add 3 ul HEK293 RXFP1 cell culture. 2000 cells/well in DMEM/F12, 10% FBS, 1x Pen/Strep (dispensed offline with MultiDrop Combi). (2) Incubate 16-24 hr at 37C, 5% CO2. (3) Add 1 ul 400uM Ro20174 in DPBS, 0.05% BSA, 0.005% Tween 20. (3) Add 23 nl compounds in DMSO solution. Final concentration was 0.5 - 58 uM. (4) Incubate 30 min at 37C, 5% CO2. (5) Add 1 ul cAMP-d2 in lysis buffer (HTRF cAMP HiRange kit, CisBio). (6) Add 1 ul anti-cAMP antibody-cryptate in lysis buffer (HTRF cAMP HiRange kit, CisBio). (7) Incubate 30 min at room temperature. (6) Detect the assay plate in a ViewLux plate reader (PerkinElmer) with Ex=320 nm, Em1=615 nm and Em2=665 nm. Keywords: relaxin, RXFP1, RXFP2, G-protein coupled receptor, cAMP, agonist, high throughput screening, MLSMR, MLSCN, NIH Roadmap, qHTS and NCGC
Background: qHTS replaces the single test concentration by a dilution series.
In the case of `CCOc1ccccc1C(=O)Nc1sccc1C(=O)Nc1cccc(S(=O)(=O)C(F)(F)F)c1`, the Potency is 2360 nM (active).

In the case of `COc1ccccc1Nc1ccccc1C(=O)Nc1cccc(C(F)(F)F)c1`, the Potency was 4710 nM (active).

For `O=C(Nc1ccccc1C(=O)Nc1cccc(C(F)(F)F)c1)c1cccnc1`, the Potency was 5930 nM (active).

In the case of `CCCCOc1ccccc1C(=O)Nc1ccccc1C(=O)Nc1cccc(S(=O)(=O)C(F)(F)F)c1`, the Potency is 47.1 nM (active).

Take `O=C(Nc1cccc(C(F)(F)F)c1)c1ccccc1NC(=O)c1ccccc1OC(F)(F)F`: the Potency was 1180 nM (active).

With `CCOc1ccccc1-c1nc2c(C(=O)Nc3cccc(S(=O)(=O)C(F)(F)F)c3)cccc2[nH]1`, the efficacy was 4.9% (inactive).

Regarding `O=C(Nc1cccc(SC(F)(F)F)c1)c1ccccc1NC(=O)C1CCCCC1`, the Potency was 1880 nM (active).

For `COc1ccccc1C(=O)Nc1ccccc1C(=O)Nc1cccc(C(F)(F)F)c1`, the Potency was 334 nM (active).

Regarding `CCC(CC)C(=O)Nc1ccccc1C(=O)Nc1cccc(C(F)(F)F)c1`, the Potency was 5290 nM (active).

As for `COc1ccccc1C(=O)Nc1cccc(C(=O)Nc2cccc(C(F)(F)F)c2)c1`, the efficacy is 1.37% (inactive).

`O=C(Nc1cccc(C(F)(F)F)c1)c1ccccc1NC(=O)C1CCCCC1`: the Potency is 1880 nM (active).

Regarding `CSc1cccc(NC(=O)c2ccccc2NC(=O)C2CCCCC2)c1`, the Potency is 5290 nM (active).

Consider `CC(C)(C)c1cccc(NC(=O)c2ccccc2NC(=O)C2CCCCC2)c1`, for which the Potency is 2650 nM (active).

Take `COCCOc1ccccc1C(=O)Nc1ccccc1C(=O)Nc1cccc(C(F)(F)F)c1`: the Potency is 747 nM (active).
